MITF inh = human MITF inhibition, primary screen; AlphaScreen MITF homodimerization, bead proximity signal; inhibition, % at 2.6 µM; O75030; hit rate 0.91% among 650,000; in the data active = inhibition above about 50%;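 also: 0% = vehicle wells with protein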
TEAD-YAP block = TEAD-YAP interaction inhibition; HEK-TIYL cells, TEAD-Gal4/YAP UAS-luciferase luminescence; inhibition, % at 9.12 µM; hit rate 1.4% among 640,000; AID 1259422; in the data active = inhibition above about 32%;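 also: 0% = median of test compound wells and 100% = reference inhibitor wells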
GPR151 ag = activates the human receptor GPR151 | Q8TDV0 | PathHunter beta-arrestin GPR151 cells, luminescence | activation, % at 11.2 µM | hit rate 1% among 650,000 | AID 1508602; in the data active = activation above about 4.9%;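 also: 0% = median of compound wells and 100% = cells with positive control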
FBW7 activator = human FBW7 E3 ligase activation, primary screen. normalized activity (activation), % at 26.1 µM. AID 1259310. hit rate 0.13% among 650,000. AlphaScreen FBW7–phospho-cyclin E peptide binding, activator screen. Q969H0; in the data active = normalized activity above about 1.9%;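 also: purified mutant Fbw7 with reduced substrate affinity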
GPR151 confirm = confirmation of human GPR151 activators; GPR151 PathHunter beta-arrestin cells, luminescence, 90 min; % of EA-reagent control over plate median; AID 1508609; activation, % at 11.2 µM; shares compounds with GPR151 ag; 6,700 tested, under 10 active;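 active = mean percent activation across replicates above the confirmation screen cutoff of 4.91%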
GPR119 ag = activates human GPR119 in a GPR151 counter-screen; shares compounds with GPR151 ag; GPR119 PathHunter beta-arrestin cells, luminescence, 90 min; 0 = compound-well median, 100 = enzyme-acceptor control; activation, % at 11.2 µM; hit rate 0.3% among 6,700; AID 1508611;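 active = mean percent activation in the counterscreen above 29.09%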;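 also: counterscreen on off-target GPR119 to flag nonselective hits from the GPR151 activator screen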
Target sequence (Q8TDV5 whole entry, looked up): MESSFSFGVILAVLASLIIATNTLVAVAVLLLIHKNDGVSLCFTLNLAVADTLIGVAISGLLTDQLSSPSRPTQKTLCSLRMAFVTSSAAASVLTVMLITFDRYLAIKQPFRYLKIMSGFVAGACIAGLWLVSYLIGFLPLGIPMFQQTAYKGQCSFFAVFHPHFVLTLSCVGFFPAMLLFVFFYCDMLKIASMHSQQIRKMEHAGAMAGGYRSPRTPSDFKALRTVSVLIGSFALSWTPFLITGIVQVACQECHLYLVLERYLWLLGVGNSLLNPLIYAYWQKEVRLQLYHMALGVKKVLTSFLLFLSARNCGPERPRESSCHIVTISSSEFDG
* = called active by the depositor; · = no result shown; ! = not confirmed by another sample. An excerpt weighted towards active compounds, which were near 3.4% of everything screened.

SMILES	MITF inh	TEAD-YAP block	GPR151 ag	FBW7 activator	GPR151 confirm	GPR119 ag
c1ccc(CNc2nc(Nc3ccc(-n4ccnc4)cc3)nc3c2ncn3-c2ccsc2)cc1	9	2	5	0	·	·
CC(C(=O)O)N1C(=O)/C(=C/C=C/c2ccccc2)SC1=S (centres undefined)	1	-7	7.4*	0	1	17
O=C(N/N=C/c1ccc(Oc2ccc([N+](=O)[O-])cn2)cc1)c1cccc([N+](=O)[O-])c1	2	9	5.0*	0	0	-1
CC(C)N1CCN(Cc2ccc(OC3CCCC3)cc2)CC1CCO (centres undefined)	10	13	17*	0	-1	2
COc1ccccc1N1CCN(C2CCCN(C(=O)C3(C(N)=O)CC3)C2)CC1 (centres undefined)	3	-6	5.6*	0	0	4
O=C1NC(NS(=O)(=O)c2ccccc2)(C(F)(F)F)C(=O)N1c1ccc(Cl)cc1 (centres undefined)	-7	4	5.9*	0	0	11
O=C(c1ccco1)N1CCN(C(c2ccccc2F)c2nnnn2C2CCCC2)CC1 (centres undefined)	-11	11	0	0	·	·
Cc1sc2ncnc(NCC(C)O)c2c1C (centres undefined)	-25	-2	4.9*	0	-1	4
C/C(CC(=O)Nc1cc([N+](=O)[O-])ccc1C)=N\NC(=O)c1ccc([N+](=O)[O-])c(Cl)c1	-6	-11	0	0	·	·
COc1ccc(/C=C/C(=O)Nc2cc([N+](=O)[O-])ccc2OC)cc1Br	15	3	5.4*	0	1	0
C=C(C)CN(CC)Cc1nc(-c2ccccn2)no1	6	2	14*	0	0	0
CC(C)(C)n1nc(Cc2cccc3ccccc23)c2c(N)ncnc21	-2	·	1	·	·	·
COc1ccc(OC)c(-n2c(CN3CCC(C(N)=O)CC3)nc3ccccc3c2=O)c1	5	15	5.6*	0	0	-11
CCN(CC)C(=O)C1CCCN(c2nc3ccc(C(=O)NCCN4CCOCC4)cc3s2)C1 (centres undefined)	-2	-1	-2	0	·	·
CCC(C)NC(=O)c1ccc(N2CC3CC(C2)c2cccc(=O)n2C3)c(NC(=O)c2ccccc2Br)c1 (centres undefined)	23	-14	1	0	·	·
COc1ccc(-c2c3c(=O)n(C)c(=O)n(C)c3cn2-c2cc(C)ccc2O)cc1	13	-10	5.4*	0	0	11
CCn1nc(C(=O)Nc2cc(C)nn2-c2nc3ccccc3s2)cc1C	1	13	0	0	·	·
CC1(C)CC(n2c(SCC#N)nc3c(c2=O)C2(CCCCC2)Cc2ccccc2-3)CCO1 (centres undefined)	5	-2	2	0	·	·
CCN(CC)C(=O)c1ccc(Sc2ccc(Br)cc2)c([N+](=O)[O-])c1	3	5	1	0	·	·
COc1cccc(C2=CC(c3ccc(OC)c(OC)c3OC)n3ncnc3N2)c1 (centres undefined)	-9	-12	1	0	·	·
CC1CCCC(C)N1C(=O)Cn1c(C(F)(F)F)nc2ccccc21 (centres undefined)	17	10	12*	0	1	0
CCC(C)(C)NC(=O)CCN1C(=O)c2cccc([N+](=O)[O-])c2C1=O	8	16	0	0	·	·
COc1ccc2c(c1OC)C(=O)NC(C)=C(C(=O)OC(C)(C)C)C2O (centres undefined)	-6	8	12*	0	0	-3
Cc1cc(C)cc(NC(=O)C2CCN(c3nnc(-n4c(C)ccc4C)s3)CC2)c1	5	5	5.5*	0	0	-10
O=C1c2ccccc2NC2(C(=O)N(Cc3cccc4ccccc34)c3ccccc32)N1c1ccccc1 (centres undefined)	4	25	7.0*	0	-1	-2
SMILES	MITF inh	TEAD-YAP block	GPR151 ag	FBW7 activator	GPR151 confirm	GPR119 ag
COc1ccc(CNS(=O)(=O)c2ccc3[nH]c(=O)ccc3c2)cc1	8	3	6.6*	0	0	-6
CC(=O)Nc1ccc(Nc2cc(C)nc(Nc3ccc(C(F)(F)F)cc3)n2)cc1	2	16	5.3*	0	0	12
COC(=O)c1cccc(NC(=O)CN2C(=O)c3ccc([N+](=O)[O-])cc3C2=O)c1C	-10	-3	5.1*	1	1	10
O=C(/C=C/c1ccc([N+](=O)[O-])cc1)Nc1ccccc1C(=O)Nc1cccc(C(=O)O)c1	1	-6	4.9*	0	1	18
COc1cc(C(=O)Nc2nnc(C(C)C)s2)c(Br)c(OC)c1OC	-9	-7	1	0	·	·
O=C(C[n+]1ccccc1)N/N=C/c1cccs1	12	8	6.1*	0	1	2
CN(c1ccc(Br)cc1)S(=O)(=O)c1ccc2[nH]cc(C(=O)NCCC3=CCCCC3)c(=O)c2c1	-2	-10	0	1	·	·
Cc1cc2c(cc1S(=O)(=O)NC1CCCC(C)C1C)OCC(=O)N2 (centres undefined)	-11	-9	0	0	·	·
O=C(CCC(=O)Nc1ccc(I)cc1)N/N=C/c1ccc(F)cc1	5	1	6.6*	0	-1	-14
CSc1ccccc1C(=O)N(C)Cc1ccccc1	3	-10	5.8*	1	0	9
Clc1ccc(CN2CCC(N3CCCCC3)CC2)cc1	-12	-2	1	0	·	·
Cc1nc(C)n(-c2ccc(Nc3cc(-c4nn(-c5ccc(N(C)C)cc5)cc4-c4ccccc4)ccn3)cc2)n1	2	-13	1	0	·	·
C=C(C)COc1c(I)cc(C=O)cc1OC	10	10	6.6*	0	0	-6
CCN(C(=O)c1ccc([N+](=O)[O-])cc1Cl)c1ccccc1C	8	-2	8.6*	0	-1	-9
CCC1CCc2c(sc3nc(SCC(=O)Nc4c(C)cccc4C)n(-c4ccccc4)c(=O)c23)C1 (centres undefined)	27	1	8.1*	0	0	-4
CC1=C(C(=O)Nc2ccccn2)C(c2ccsc2)C2=C(CC(C)(C)CC2=O)N1 (centres undefined)	2	7	2	0	·	·
CCOC(=O)C1CCCN(C2CC(=O)N(c3ccc(F)cc3)C2=O)C1 (centres undefined)	-2	5	0	0	·	·
O=C1CCCN1CCCNc1nc2ccccc2n2nnnc12	-7	2	5.9*	0	0	-8
S=c1[nH]nc(-c2ccc(Cl)cc2)n1-c1ccccc1	12	15	-2	0	·	·
CCOc1cc(C(=S)N2CCCC2)ccc1OCc1ccc(F)cc1	11	-5	1	0	·	·
CN(Cc1ccc(OCC(O)CN2CCc3ccccc3C2)cc1)Cc1cccnc1 (centres undefined)	-12	1	0	0	·	·
Cc1ccc(C2C3C(=O)N(C)C(=O)C3ON2c2ccccc2)cc1 (centres undefined)	4	-3	9.3*	0	0	-4
Cc1ccc(OCCN2CCOCC2)cc1C	-18	-8	1	0	·	·
CCOC(=O)C1=C(C)NC2=C(C(=O)C(C(=O)OC)C(C)C2)C1c1ccc(C)cc1 (centres undefined)	10	-1	-2	1	·	·
COc1cc([N+](=O)[O-])ccc1NC(=O)Cn1c2ccccc2c(=O)c2cc(C)ccc21	3	-5	0	0	·	·
CC(C)CNC(=O)Cn1nnc2ccccc2c1=O	-2	-9	7.7*	0	0	2
CC(C)(C)OC(=O)N[C@H]1CCC[C@@H](NC(=O)c2cccc(-n3cc(NC(=O)Cc4ccccc4)cn3)c2)C1	1	-1	5.4*	0	0	-10
O=C(NCc1ccc(F)cc1)c1nn2c(C(F)(F)F)cc(-c3ccccc3)nc2c1Br	2	2	5.9*	0	0	-4

Assay outcomes: PubChem BioAssay, The Scripps Research Institute Molecular Screening Center
